KCNQ2 block = rat KCNQ2 potassium channel inhibitors, primary screen, cell-based, CHO-K1, FluxOR thallium flux, B-score. Potassium voltage-gated channel subfamily KQT member 2 (Rattus norvegicus), O88943. 20 min; hits give low values. B-score at 10 µM. 1.1% of 310,000 active. AID 2156, 2009;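 active means fluorescence ratio B-score at most minus 3 library SDs, with starting brightness B-score within 2 library SDs, cut at about -5.5 in these data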
Target sequence (O88943 whole entry, looked up): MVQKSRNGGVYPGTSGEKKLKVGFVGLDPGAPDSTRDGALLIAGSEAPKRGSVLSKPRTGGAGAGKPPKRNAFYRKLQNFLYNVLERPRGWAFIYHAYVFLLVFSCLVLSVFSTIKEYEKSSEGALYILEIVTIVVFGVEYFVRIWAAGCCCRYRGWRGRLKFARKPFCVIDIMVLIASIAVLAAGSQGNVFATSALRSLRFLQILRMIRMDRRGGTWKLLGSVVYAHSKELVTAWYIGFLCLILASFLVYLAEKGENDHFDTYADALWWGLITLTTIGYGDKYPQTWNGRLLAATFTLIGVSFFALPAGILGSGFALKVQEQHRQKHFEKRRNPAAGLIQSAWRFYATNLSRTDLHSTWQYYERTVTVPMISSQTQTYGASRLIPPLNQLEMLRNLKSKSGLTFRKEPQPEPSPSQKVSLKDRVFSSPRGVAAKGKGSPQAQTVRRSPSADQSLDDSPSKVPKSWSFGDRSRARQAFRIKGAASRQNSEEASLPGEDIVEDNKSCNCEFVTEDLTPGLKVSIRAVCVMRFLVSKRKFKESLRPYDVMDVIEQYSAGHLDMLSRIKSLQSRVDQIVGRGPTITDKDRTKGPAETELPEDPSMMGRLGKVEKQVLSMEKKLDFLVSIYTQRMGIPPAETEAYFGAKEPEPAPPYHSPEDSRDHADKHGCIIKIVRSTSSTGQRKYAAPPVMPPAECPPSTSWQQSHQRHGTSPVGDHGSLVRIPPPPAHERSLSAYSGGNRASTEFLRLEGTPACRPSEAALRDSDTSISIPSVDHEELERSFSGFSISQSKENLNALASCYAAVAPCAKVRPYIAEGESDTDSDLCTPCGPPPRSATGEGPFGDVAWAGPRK
KCNQ2 pot = potentiators of rat KCNQ2 potassium channel | CHO-K1 KCNQ2, FluxOR thallium flux fluorescence; hits give high values | B-score at 10 µM | 0.54% of 310,000 active | AID 2239, 2010;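 active means fluorescence ratio B-score at least 3 SD of library B-scores, with initial fluorescence B-score within 3 of them, cut at about 5.3 in these data; same plate scores as AID 2156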;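 further: B-score of peak minus minimum over baseline fluorescence ratio after K+ and Tl+ stimulus; positive B-score means potentiation of KCNQ2 with more thallium influx and brighter signal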
Kir21 confirm = mouse Kir2.1 channel blockers, retest, confirmation, cell-based, FluxOR thallium flux, duplicate; shares compounds with KCNQ2 pot; Kir2.1-expressing cells, FluxOR thallium flux fluorescence; hits give low values; Tl flux remaining, % of negative control (hits give low values), % at 10 µM; 41% of 2,300 active;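 active means Primary-screen hit whose thallium flux fell at least 3 control SD below untreated wells in both duplicates, with normal baseline fluorescence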;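 further: 0% = blank wells without stimulus and 100% = stimulated no-compound controls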
HEK293 ctr = counter-screen for Kir2.1 inhibitors: effect in parental HEK293 cells; shares compounds with KCNQ2 pot; FluxOR thallium flux fluorescence; 0% = unstimulated blank wells; FluxOR signal as % of negative control (100 = no effect), % at 10 µM; 19% of 2,300 active; AID 2105;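 active means dye signal at least 3 control SD above or below untreated wells in both duplicates, raw fluorescence within 3, either direction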;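 further: percent is based on the flux ratio of peak minus minimum fluorescence over baseline F0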
CHO-K1 ctr = nonspecific thallium flux increase in parental CHO-K1, confirmation, counter-screen for KCNQ2 potentiator project, cell-based, FluxOR thallium flux, duplicate. shares compounds with KCNQ2 pot. activity increase over 3SD of controls, % at 10 µM. parental CHO-K1 cells, FluxOR thallium flux fluorescence; zero = vehicle mean+3SD, 100% = vehicle-minus-blank window. 43% of 1,200 active. AID 2282, 2010;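 active means signal rise of at least 3 SD above the untreated control mean, in both duplicate wells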;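 further: counter screen of KCNQ2 potentiator hits so any rise reflects channel-independent effects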
KCNQ1 pot spec = human KCNQ1 channel potentiation off-target, confirmation, selectivity assay for KCNQ2 potentiator project, cell-based, CHO, FluxOR thallium flux | shares compounds with KCNQ2 pot | CHO KCNQ1 stable, FluxOR thallium flux fluorescence; beyond 3SD, as % of vehicle-control signal | activation over 3SD threshold, % at 10 µM | 28% of 1,200 active;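 active means fluorescence ratio rise of at least 3 SD of vehicle wells above their mean, in both replicate wells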;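 further: 0% = vehicle mean plus 3 SD and 100% = vehicle minus unstimulated blank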
KCNQ2 pot confirm = rat KCNQ2 channel potentiators, confirmation, cell-based, CHO, FluxOR thallium flux, duplicate | 68% of 1,200 active | potentiation, less the hit threshold, % at 10 µM | CHO-KCNQ2 cells, FluxOR thallium flux fluorescence | shares compounds with KCNQ2 pot;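 active means fluorescence ratio rising 3 SD or more over the vehicle control mean in both replicates, plus primary screen hit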;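 further: peak minus minimum thallium fluorescence divided by baseline after K/Tl stimulus; 0% = vehicle mean plus 3 SD and 100% = vehicle minus unstimulated blank difference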
Kir21 spec = mouse Kir2.1 channel activation off-target, confirmation, selectivity assay for KCNQ2 potentiator project, cell-based, HEK293, FluxOR thallium flux; shares compounds with KCNQ2 pot; HEK293 Kir2.1, FluxOR thallium flux fluorescence; activity over 3SD threshold, % at 10 µM; 2% of 1,200 active; AID 2345, 2010;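 active means fluorescence ratio rise of at least 3 SD above the vehicle-control mean, seen in both replicates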;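 further: 0% = vehicle mean plus 3 SD and 100% = vehicle minus no-stimulus blank window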
KCNQ2 W236L MoA = potentiators of retigabine-insensitive KCNQ2 W236L, mechanism study for KCNQ2 potentiator project, cell-based, rat KCNQ2 W236L, CHO, automated patch clamp. shares compounds with KCNQ2 pot. automated patch clamp current. current increase over 3SD of negative controls (%), hits give high values, % at 25 µM. 10% of 940 active. AID 2558, 2010;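 active means current increase at least 3 SD of the untreated controls above them in both duplicate recordings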
The depositor's hits bear a star. In the library only some 1.6% were active in any assay of this set; here they are far more common.

For CCN(Cc1ccccc1)Cc1nnnn1Cc1ccccc1 the results were KCNQ2 block inactive, Kir21 confirm 38%* and HEK293 ctr 69%*.
Screening CN1CCC(OC(=O)c2ccccc2)CC1 returned KCNQ2 block inactive and KCNQ2 pot 0.61.
For Cc1oc(-c2ccccc2F)nc1CN1CCC(C(=O)NC2CCCCCCC2)CC1 the results were KCNQ2 block inactive.
Screening CCc1ccc(C(=O)CSC2=C(C#N)C(c3ccco3)C(C(C)=O)=C(C)N2)cc1 (centres undefined) returned KCNQ2 block inactive, KCNQ2 pot 9.8*, Kir21 confirm inactive, HEK293 ctr inactive, CHO-K1 ctr 113*, KCNQ1 pot spec -11, KCNQ2 pot confirm -5 and Kir21 spec -24.
Screening Cc1cc(OCC(O)CNC(C)c2ccccc2)ccc1C(C)C (centres undefined) returned KCNQ2 block inactive, KCNQ2 pot 3.9, Kir21 confirm inactive and HEK293 ctr inactive.
Screening N#CC1(NC(=O)COC(=O)c2cccc(-n3cnnn3)c2)CCCCC1 returned KCNQ2 block inactive and KCNQ2 pot 1.6.
Screening COc1ccc(S(=O)(=O)N2CCCC2CNC(=O)C(=O)NCc2ccccc2Cl)cc1 (centres undefined) returned KCNQ2 block inactive.
`Cc1c(Cl)ccc(S(=O)(=O)NCCCn2ccnc2)c1Cl` gave KCNQ2 block inactive.
For CCc1ccc(S(=O)(=O)Nc2cccc(-c3ccc4nnc(C)n4n3)c2)s1 the results were KCNQ2 block inactive.
For Cc1ccccc1OC(C)C(=O)NCCC1=CCCCC1 (centres undefined) the results were KCNQ2 block -5.9*, KCNQ2 pot -5.9, Kir21 confirm 38%* and HEK293 ctr inactive.
`Cc1ccc(C)c(N2CCN(C(=O)COc3cc(=O)n(C)c4ccccc34)CC2)c1` gave KCNQ2 block inactive.
`Cc1cc(C)c2nc(NNC(=O)c3ccc(S(=O)(=O)N4CC(C)CC(C)C4)cc3)sc2c1` (centres undefined) gave KCNQ2 block inactive, KCNQ2 pot 5.8*, Kir21 confirm inactive, HEK293 ctr inactive, CHO-K1 ctr 61*, KCNQ1 pot spec -11, KCNQ2 pot confirm -22 and Kir21 spec -29.
For Cc1sc2nc(C(C)C)nc(SCC(=O)N3CCOCC3)c2c1C the results were KCNQ2 block inactive, KCNQ2 pot 12*, Kir21 confirm inactive, HEK293 ctr inactive, CHO-K1 ctr 5.3*, KCNQ1 pot spec -18, KCNQ2 pot confirm 34*, Kir21 spec -38 and KCNQ2 W236L MoA inactive.
Cc1ccc(S(=O)(=O)n2nccc2-c2c(-c3ccc(Cl)cc3)noc2C)cc1 was read as KCNQ2 block inactive.
`NC(=O)SCC(=O)Nc1cccc(Cl)c1` gave KCNQ2 block inactive, KCNQ2 pot 7.7*, Kir21 confirm inactive, HEK293 ctr inactive, CHO-K1 ctr 16*, KCNQ1 pot spec -6, KCNQ2 pot confirm 12*, Kir21 spec -44 and KCNQ2 W236L MoA inactive.

Screening data deposited in PubChem by Johns Hopkins Ion Channel Center.
